In PubChem BioAssay (EPA / NIEHS):
Active and inactive are the calls of the source. The calls were made as follows: active = hit-call score of the fitted dose curve at least 0.9, where 1 is the maximum; inactive = score below 0.9.

Assays:
Conditions in all cases: mRNA level, 48 h; actives raise or lower the signal
[1] = read-out: Cytochrome P450 4A22 (Homo sapiens) (UniProt Q5TCH4); assay: LTEA_HepaRG_CYP4A22: Life Technologies and Expression Analysis (LTEA) Assay for Cytochrome P450 4A22 (CYP4A22) using HepaRG (AID 2283495)
Summary of the method: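 Cryopreserved HepaRG cells, plated and cultured 48 h, then switched to serum-free induction medium and treated 48 h (duplicates, up to 100 uM, half-log steps, 0.5% DMSO). Expression change of CYP4A22 was fitted bidirectionally against vehicle.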

[2] = read-out: Cytochrome P450 7A1 (Homo sapiens) (UniProt P22680); assay: LTEA_HepaRG_CYP7A1: Life Technologies and Expression Analysis (LTEA) Assay for Cytochrome P450 7A1 (CYP7A1) using HepaRG (AID 2283496)
Summary of the method: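 HepaRG cells plated 48 h, then switched to serum-free induction medium and exposed in duplicate for 48 h to 8-point half-log series from 100 uM in 0.5% DMSO. CYP7A1 mRNA by qRT-PCR (TaqMan), normalized to ACTB/GAPDH/POLR2A; bidirectional fit versus DMSO.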

[3] = read-out: Glutathione S-Transferase (GSTA2), GSTA2 (gene 2939); assay: LTEA_HepaRG_GSTA2: Life Technologies and Expression Analysis (LTEA) Assay for Glutathione S-Transferase (GSTA2) using HepaRG (AID 2283497)
Summary of the method: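 HepaRG, 48 h dosing, 8-pt half-log CRC from 100 uM, 0.5% DMSO vehicle, n=2; RNA → Fluidigm TaqMan qRT-PCR; GSTA2 vs ACTB/GAPDH/POLR2A; gain/loss fit vs DMSO.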

[4] = read-out: Glutamate-cysteine ligase catalytic (GCLC), GCLC (gene 2729); assay: LTEA_HepaRG_GCLC: Life Technologies and Expression Analysis (LTEA) Assay for Glutamate-cysteine ligase catalytic (GCLC) using HepaRG (AID 2283498)
Summary of the method: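 Read-out is GCLC transcript level by Fluidigm-based TaqMan qRT-PCR, normalized to three housekeeping genes and fitted in both directions relative to 0.5% DMSO. Human HepaRG cells received chemicals for 48 h, up to 100 uM.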

[5] = read-out: growth arrest and DNA damage 45 (GADD45G), GADD45G (gene 10912); assay: LTEA_HepaRG_GADD45G: Life Technologies and Expression Analysis (LTEA) Assay for growth arrest and DNA damage 45 (GADD45G) using HepaRG (AID 2283499)
Summary of the method: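 Human hepatic HepaRG line treated 48 h with chemicals (eight concentrations, half-log steps from 100 uM); transcript induction or repression of GADD45G scored by qRT-PCR versus DMSO vehicle.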

[6] = read-out: Glutamate-cysteine ligase regulatory (GCLM), GCLM (gene 2730); assay: LTEA_HepaRG_GCLM: Life Technologies and Expression Analysis (LTEA) Assay for Glutamate-cysteine ligase regulatory (GCLM) using HepaRG (AID 2283500)
Summary of the method: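 Cells were plated, cultured 48 h, switched to serum-free induction medium, then dosed in duplicate for 48 h at eight half-log concentrations up to 100 uM. RNA was then profiled by qRT-PCR; gain or loss versus DMSO was fitted.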

[7] = read-out: Glutathione S-transferase M3 (GSTM3), GSTM3 (gene 2947); assay: LTEA_HepaRG_GSTM3: Life Technologies and Expression Analysis (LTEA) Assay for Glutathione S-transferase M3 (GSTM3) using HepaRG (AID 2283501)
Summary of the method: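 Changes in GSTM3 expression, an oxidative-stress marker, were scored by bidirectional curve fitting against 0.5% DMSO vehicle. Human HepaRG cultures received chemicals for 48 h in duplicate, highest concentration 100 uM with half-log dilutions.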

[8] = read-out: Heat shock 70 kDa protein 1 (HSPA1A), gene 3303; assay: LTEA_HepaRG_HSPA1A: Life Technologies and Expression Analysis (LTEA) Assay for Heat shock 70 kDa protein 1 (HSPA1A) using HepaRG (AID 2283502)
Summary of the method: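 Readout is HSPA1A transcript level by microfluidic qRT-PCR, normalized to three housekeeping genes and analysed for gain or loss of signal relative to 0.5% DMSO. Human HepaRG cultures received test chemicals for 48 h at up to 100 uM.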

[9] = read-out: Hypoxia-inducible factor 1-alpha (Homo sapiens) (UniProt Q16665); assay: LTEA_HepaRG_HIF1A: Life Technologies and Expression Analysis (LTEA) Assay for Hypoxia-inducible factor 1 (HIF1A) Trancription factor using HepaRG (AID 2283503)
Summary of the method: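 Differentiated HepaRG cells in serum-free induction medium exposed 48 h, in duplicate, to 8-point half-log series from 100 uM in 0.5% DMSO. HIF1A mRNA measured by TaqMan qRT-PCR, normalized to ACTB/GAPDH/POLR2A, fitted bidirectionally versus DMSO.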

[10] = read-out: 3-Hydroxy-3-Methylglutaryl-CoA Synthase 2 (HMGCS2), HMGCS2 (gene 3158); assay: LTEA_HepaRG_HMGCS2: Life Technologies and Expression Analysis (LTEA) Assay for 3-Hydroxy-3-Methylglutaryl-CoA Synthase 2 (HMGCS2) using HepaRG (AID 2283504)
Summary of the method: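 Expression of HMGCS2 in human HepaRG liver cells is measured by qRT-PCR 48 h after dosing (highest 100 uM, half-log series, 0.5% DMSO). Values come from bidirectional concentration-response fitting with DMSO as baseline.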

HGF (gene 3082) = assay: LTEA_HepaRG_HGF: Life Technologies and Expression Analysis (LTEA) Assay for Hepatocyte Growth Facto (HGF) using HepaRG (AID 2283505)
Summary of the method: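 Gain or loss of HGF mRNA in human HepaRG liver cells after 48 h chemical exposure; eight concentrations up to 100 uM with 0.5% DMSO vehicle, quantified by TaqMan qRT-PCR.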

[11] = read-out: Insulin Like Growth Factor 1 (IGF1), IGF1 (gene 3479); assay: LTEA_HepaRG_IGF1: Life Technologies and Expression Analysis (LTEA) Assay for Insulin Like Growth Factor 1 (IGF1) using HepaRG (AID 2283506)
Summary of the method: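 HepaRG, plated 48 h, then switched to serum-free induction media; test chemical 8-pt half-log from 100 uM (0.5% DMSO), duplicate, 48 h. Lysis in RLT, TaqMan qRT-PCR, norm. ACTB/GAPDH/POLR2A. Bidirectional fit vs DMSO.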

[12] = read-out: Intercellular Adhesion Molecule 1 (ICAM1), ICAM1 (gene 3383); assay: LTEA_HepaRG_ICAM1: Life Technologies and Expression Analysis (LTEA) Assay for Intercellular Adhesion Molecule 1 (ICAM1) using HepaRG (AID 2283507)
Summary of the method: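 Gain or loss of transcript in HepaRG hepatic cells is quantified by qRT-PCR after 48 h chemical exposure (up to 100 uM, half-log steps), with DMSO as baseline.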

[13] = read-out: Insulin-like growth factor-binding protein 1 (IGFBP1), IGFBP1 (gene 3484); assay: LTEA_HepaRG_IGFBP1: Life Technologies and Expression Analysis (LTEA) Assay for Insulin-like growth factor-binding protein 1 (IGFBP1) using HepaRG (AID 2283508)
Summary of the method: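 mRNA induction or loss was quantified by qRT-PCR after 48 h chemical exposure of human HepaRG cells, with 0.5% DMSO as vehicle and baseline. Concentration-response over eight points up to 100 uM.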

[14] = read-out: Interleukin 6 (IL6), IL6 (gene 3569); assay: LTEA_HepaRG_IL6: Life Technologies and Expression Analysis (LTEA) Assay for Interleukin 6 (IL6) using HepaRG (AID 2283509)
Summary of the method: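 HepaRG, ~100,000 cells/well, 48 h pre-culture; serum-free induction medium; cmpd 8-pt half-log from 100 uM, 0.5% DMSO, duplicate, 48 h. Lysis in RLT, TaqMan qRT-PCR; gain or loss vs DMSO.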

[15] = read-out: Interleukin 6 Receptor (IL6R), IL6R (gene 3570); assay: LTEA_HepaRG_IL6R: Life Technologies and Expression Analysis (LTEA) Assay for Interleukin 6 Receptor (IL6R) using HepaRG (AID 2283510)
Summary of the method: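 Readout is IL6R transcript level by TaqMan qRT-PCR, normalized to three housekeeping genes and fitted bidirectionally against 0.5% DMSO controls. Human HepaRG cells received chemicals for 48 h in serum-free induction medium, highest concentration 100 uM.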

[16] = read-out: Potassium channel subfamily K member 1 (KCNK1), KCNK1 (gene 3775); assay: LTEA_HepaRG_KCNK1: Life Technologies and Expression Analysis (LTEA) Assay for Potassium channel subfamily K member 1 (KCNK1) using HepaRG (AID 2283511)
Summary of the method: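 Gain or loss of KCNK1 mRNA is the read-out, quantified by qRT-PCR against three housekeeping genes after 48 h chemical treatment of human HepaRG liver cells. Concentrations ran from 100 uM downward in half-log steps, vehicle 0.5% DMSO.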

[17] = read-out: Lipase C (LIPC), LIPC (gene 3990); assay: LTEA_HepaRG_LIPC: Life Technologies and Expression Analysis (LTEA) Assay for Lipase C (LIPC) using HepaRG (AID 2283514)
Summary of the method: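 Read-out is LIPC transcript level by TaqMan qRT-PCR, normalized to three housekeeping genes, after 48 h chemical treatment of human HepaRG liver cells. Curves span eight concentrations topping at 100 uM; activity in either direction scored relative to 0.5% DMSO.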

[18] = read-out: Keratin 19 (KRT19), KRT19 (gene 3880); assay: LTEA_HepaRG_KRT19: Life Technologies and Expression Analysis (LTEA) Assay for Keratin 19 (KRT19) using HepaRG (AID 2283512)
Summary of the method: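 Gene-expression endpoint in the human liver line HepaRG after 48 h exposure to up to 100 uM test chemical with 0.5% DMSO vehicle; KRT19 mRNA by qRT-PCR, analyzed bidirectionally versus DMSO.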

[19] = read-out: JUN Transcription Factor, JUN (gene 3725); assay: LTEA_HepaRG_JUN: Life Technologies and Expression Analysis (LTEA) Assay for JUN Transcription Factor using HepaRG (AID 2283513)
Summary of the method: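 Cells plated 48 h, medium switched to serum-free induction medium, then dosed 48 h (100 uM top, half-log dilutions, 0.5% DMSO). RNA isolated; JUN measured by qRT-PCR against three housekeeping genes; gain or loss fitted relative to DMSO.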

Hypoxia-inducible factor 1-alpha (Homo sapiens), sequence (Q16665 whole entry, looked up): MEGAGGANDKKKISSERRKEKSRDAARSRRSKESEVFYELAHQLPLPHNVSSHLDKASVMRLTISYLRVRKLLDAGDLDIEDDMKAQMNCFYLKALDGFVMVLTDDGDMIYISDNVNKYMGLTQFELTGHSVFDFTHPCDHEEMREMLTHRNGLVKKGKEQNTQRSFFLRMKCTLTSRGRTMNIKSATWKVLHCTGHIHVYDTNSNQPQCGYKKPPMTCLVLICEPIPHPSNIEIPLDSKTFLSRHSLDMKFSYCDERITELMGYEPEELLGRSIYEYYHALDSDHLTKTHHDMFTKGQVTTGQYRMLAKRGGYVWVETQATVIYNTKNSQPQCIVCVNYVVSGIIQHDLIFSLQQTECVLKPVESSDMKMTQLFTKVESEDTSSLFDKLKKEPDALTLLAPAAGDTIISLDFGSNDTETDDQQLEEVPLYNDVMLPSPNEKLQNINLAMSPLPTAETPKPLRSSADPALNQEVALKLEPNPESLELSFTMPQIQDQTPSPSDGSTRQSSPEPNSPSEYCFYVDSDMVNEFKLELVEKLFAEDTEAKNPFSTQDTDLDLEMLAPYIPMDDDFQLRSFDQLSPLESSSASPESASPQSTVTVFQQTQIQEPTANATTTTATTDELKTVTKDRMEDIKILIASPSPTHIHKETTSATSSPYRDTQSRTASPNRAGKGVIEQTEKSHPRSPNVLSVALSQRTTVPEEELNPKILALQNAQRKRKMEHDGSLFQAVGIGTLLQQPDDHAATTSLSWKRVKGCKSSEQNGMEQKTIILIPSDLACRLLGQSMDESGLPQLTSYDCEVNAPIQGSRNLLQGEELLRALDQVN

What does the source list for `O=C1O[C@H]([C@@H](O)CO)C(O)=C1O`?
outcome [1]: inactive; outcome [2]: inactive; outcome [3]: inactive; outcome [4]: inactive; outcome [5]: inactive; outcome [6]: inactive; outcome [7]: inactive; outcome [8]: inactive; outcome [9]: inactive; outcome [10]: inactive; outcome (HGF (gene 3082)): inactive; outcome [11]: inactive; outcome [12]: inactive; outcome [13]: inactive; outcome [14]: inactive; outcome [15]: inactive; outcome [16]: inactive; outcome [17]: inactive

Which results are given for `CCCCOC(=O)c1ccc(O)cc1`?
outcome [1]: inactive; outcome [2]: inactive; outcome [3]: inactive; outcome [4]: inactive; outcome [5]: inactive; outcome [6]: inactive; outcome [7]: inactive; outcome [8]: inactive; outcome [10]: inactive; outcome (HGF (gene 3082)): inactive; outcome [11]: inactive; outcome [12]: inactive; outcome [13]: inactive; outcome [14]: inactive; outcome [15]: inactive; outcome [16]: inactive; outcome [18]: inactive; outcome [19]: inactive; outcome [17]: inactive

Which outcome [2] does the source give for `c1ccc2n[nH]nc2c1` here?
Its outcome is “inactive”.

What about the outcome [3] of the same compound?
Its outcome is “inactive”.

What about the outcome [4] of the same compound?
The outcome was “inactive”.

What about the outcome [5] of the same compound?
The outcome was “inactive”.

What about the outcome [6] of the same compound?
The outcome was “inactive”.

What about the outcome [7] of the same compound?
The outcome was “inactive”.

What about the outcome [8] of the same compound?
Its outcome is “inactive”.

And the outcome [9]?
Its outcome is “inactive”.

And the outcome [10]?
The outcome was “inactive”.

What about the outcome (HGF (gene 3082)) of the same compound?
Its outcome is “inactive”.

What about the outcome [11] of the same compound?
The outcome was “inactive”.

What about the outcome [12] of the same compound?
Its outcome is “inactive”.

What about the outcome [13] of the same compound?
The outcome was “inactive”.

And the outcome [14]?
Its outcome is “inactive”.

What about the outcome [15] of the same compound?
The outcome was “inactive”.

What about the outcome [16] of the same compound?
Its outcome is “inactive”.

What about the outcome [18] of the same compound?
The outcome was “inactive”.

What about the outcome [19] of the same compound?
The outcome was “inactive”.

And the outcome [17]?
The outcome was “inactive”.

What does the source list for `CC1(C)NC(=O)N(c2ccc([N+](=O)[O-])c(C(F)(F)F)c2)C1=O`?
AC50 [1]: 67.4 µM (active); AC50 [2]: 90.1 µM (active); AC50 [3]: 78.4 µM (active); AC50 [4]: 83.4 µM (active); AC50 [5]: 77.4 µM (active); AC50 [6]: 70.9 µM (active); outcome [7]: inactive; outcome [8]: inactive; AC50 [10]: 76.6 µM (active); outcome (HGF (gene 3082)): inactive; AC50 [11]: 69.2 µM (active); outcome [12]: inactive; AC50 [13]: 90.2 µM (active); AC50 [14]: 83.7 µM (active); outcome [15]: inactive; outcome [16]: inactive; AC50 [18]: 67.8 µM (active); outcome [19]: inactive; AC50 [17]: 89.7 µM (active)
